Bioassay records from PubChem.
Shiga toxin inh: inhibitors of Shiga toxin in Vero cells. Vero cells, Shiga toxin protein synthesis inhibition reporter. inhibition, % at 38.7 µM. 290,000 tested, 9.2% active. AID 2315; in the data active = inhibition mostly above about 28%, no sharp cut-off; inactive = mostly below about 43%
Tb PYK inh: blocks Trypanosoma brucei pyruvate kinase; Q57TT1; TbPYK enzyme, Kinase-Glo Plus ATP luminescence, 45 min; Potency, µM (doses to about 76.8 µM), actives largely listed as inhibitors; 410,000 tested, 0.12% active; AID 624173; active = well fitted curve in the direction sought with a large enough effect; inconclusive = small, poorly fitted or top-dose-only effect, or another doubt; inactive = no such curve, though single readings can be large; an effect the other way counts as inactive or inconclusive; note: nearly all actives have a fitted effect of over 50% in size
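In this concentration-response screen, enzyme-free wells defined baseline while DMSO plates tracked drift. Each reaction combined TbPYK, substrate, compound and 130 uM ADP for 45 min at room temperature. Kinase-Glo Plus luminescence gave the signal.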
CHX counter: counter-screen hit for Shiga toxin inhibitors, cycloheximide | cell reporter, cycloheximide protein synthesis inhibition counterscreen | max response, % | AID 2314 | 300,000 tested, 12% active; in the data active = max response mostly above about 13%, no sharp cut-off; inactive = mostly below about 14%; note: read at 38.3 µM for the half of the compounds with a filed dose
LmPK inhibitor: blocks Leishmania mexicana pyruvate kinase activity | Q27686 | purified LmPK, Kinase-Glo ATP luminescence, 1 h | Potency, µM (series often up to 57.5 µM), hits mostly inhibitors | 290,000 tested, 0.37% active | AID 1721; active = well fitted curve in the direction sought with a large enough effect; inconclusive = small, poorly fitted or top-dose-only effect, or another doubt; inactive = no such curve, though single readings can be large; an effect the other way counts as inactive or inconclusive
Target sequence (Q27686 whole entry, looked up): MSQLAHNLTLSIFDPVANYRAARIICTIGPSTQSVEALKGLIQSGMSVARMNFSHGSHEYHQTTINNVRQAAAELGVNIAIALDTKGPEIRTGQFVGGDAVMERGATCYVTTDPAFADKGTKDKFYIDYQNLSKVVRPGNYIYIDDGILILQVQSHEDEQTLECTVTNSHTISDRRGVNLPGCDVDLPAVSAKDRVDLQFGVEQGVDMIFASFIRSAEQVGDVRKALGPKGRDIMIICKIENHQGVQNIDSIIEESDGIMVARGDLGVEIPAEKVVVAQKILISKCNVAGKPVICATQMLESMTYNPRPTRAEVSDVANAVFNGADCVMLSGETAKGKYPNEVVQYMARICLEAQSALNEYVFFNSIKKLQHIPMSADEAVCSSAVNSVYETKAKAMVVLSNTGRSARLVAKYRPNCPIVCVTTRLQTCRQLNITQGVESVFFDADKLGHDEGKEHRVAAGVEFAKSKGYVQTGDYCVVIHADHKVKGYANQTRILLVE
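ATP generated from ADP (0.1 mM) and PEP (0.5 mM) by 0.1 nM LmPK over 1 h at room temperature (pH 7.2 imidazole buffer) was detected by coupled luciferase luminescence. Values were normalized to uninhibited and no-enzyme wells.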
SARS PLP yeast: inhibitors of SARS-CoV papain-like protease in yeast | S. cerevisiae expressing SARS-CoV PLpro, growth rescue | Potency, µM (highest dose often 32.9 µM), most hits filed as activators | 330,000 tested, 0.19% active; note: nearly all actives have a fitted effect of over 55% in size
NS1 inh: inhibitors of influenza NS1 protein function. Potency, µM (series often up to 46.1 µM). 270,000 tested, 0.4% active; note: actives are rising curves; nearly all actives have a fitted effect of over 50% in size
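Growth recovery, yeast-based: influenza A NS1 expressed in S. cerevisiae causes slow growth, and suppressors are detected by OD600. The parent strain without NS1 is used as positive control.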
Numbers stand for hits; . = inactive; ? = inconclusive; / = no result shown; [ ] = dose if it differs, or a comment. This excerpt belongs to a sample that is enriched for hits. Unless noted, calls come from the whole dose curve.

SMILES | Shiga toxin inh | Tb PYK inh | CHX counter | LmPK inhibitor | SARS PLP yeast | NS1 inh
Cc1[nH]cnc1CSCc1ccc(Cl)cc1 | 73 | . | 23 | . | . | ?
CCOC(=O)CCCn1ncn2c(cc3occc32)c1=O | . | . | 55 | . | . | .
O=C(Nc1nc(-c2ccc(Cl)cc2)cs1)C1=COCCO1 | / | . | / | / | . | /
Cc1ccc(NC(=O)Nc2ccc3c(c2)nc(C)n3C)cc1C | 108 | / | 45 | . | . | .
CCN(CC)S(=O)(=O)c1ccc(Cl)c(C(=O)Oc2cccc(-c3cnc4ccccc4n3)c2)c1 | 81 | . | 31 | . | / | .
CCOc1ccc(-c2ccc(SCC(=O)NC3CCCCC3)nn2)cc1 | . | . | 17 | . | . | .
Cc1ccnc(Nc2nc3ccccc3o2)n1 | . | ? | . | 22µM | . | .
COc1cc(C(=O)NNC(=O)CN2C(=O)NC(C)(c3ccc(C)cc3)C2=O)cc(OC)c1OC (stereo not drawn) | / | . | / | / | . | /
N=C1c2c(cc(=O)n3c2[nH]c2ccccc23)CN1CCN1CCOCC1 | . | . | . | .[11.5 µM] | . | /
O=C(NCc1ccco1)c1ccc(CS(=O)c2ccccc2Cl)o1 (stereo not drawn) | / | . | / | / | / | /
CSCCC(NC(=O)c1ccccc1)C(=O)OCC(=O)NCc1ccco1 (stereo not drawn) | / | . | / | / | . | /
CC1CCCN(c2ccc(C(=O)NCC3CCCO3)cn2)C1 (stereo not drawn) | . | . | 24.8 | . | . | .
Cc1nc2c(-c3ccccc3)cnn2c(N)c1-c1ccccc1 | . | . | . | . | . | .
Cc1nnc(NC(=O)c2csc3c2CCCC3)s1 | . | / | . | . | / | .
COCCNC(=O)c1c(NC(=O)c2cc(=O)c3cc(C)cc(C)c3o2)sc2c1CCCC2 | / | . | / | / | / | /
O=C(O)CC/C(=C\c1ccc2c(c1)OCO2)c1nc2ccccc2s1 | . | . | 33.6 | . | . | .
O=C(Nc1nnc([C@H]2C[C@H](O)[C@@H](CO)O2)s1)Nc1cccc(Cl)c1Cl | / | . | / | / | / | /
Oc1cc(NCc2ccccc2)cc2cccnc12 | / | / | / | / | . | /
N#C/C(=C/c1cccs1)c1ccccn1 | 73 | . | 35 | . | . | .
C1=C(CCNc2ncnc3c2[nH]c2ccccc23)CCCC1 | 116 | . | 26 | . | . | .
CCN(CC)C(=O)CSc1nc2ccc(NC(=O)CSc3nccn3C)cc2s1 | . | . | 14 | . | . | ?
O=C(CN1C(=O)C(=O)N(C2CCCC2)C1=O)Nc1ccccc1OC(F)F | / | . | / | / | . | /
CCC(C)C(=O)Nc1nnc(-c2cccs2)s1 (stereo not drawn) | 58.7 | . | 64.4 | . | . | .
Cc1sc2ncn(CC(=O)Nc3ccc(C(C)C)cc3)c(=O)c2c1S(=O)(=O)N1CCN(c2ncccn2)CC1 | / | . | / | / | / | /
COc1ccc(-n2cnnc2SCC(=O)c2cc(C)n(Cc3cccs3)c2C)cc1 | . | . | . | . | . | .
SMILES | Shiga toxin inh | Tb PYK inh | CHX counter | LmPK inhibitor | SARS PLP yeast | NS1 inh
CCC(C(=O)NCCCN(CC)CC)n1ncn2c(cc3occc32)c1=O (stereo not drawn) | / | . | / | / | / | /
COc1ccc(/C=C/C(=O)NC2CC3CCC2C3)cc1 (stereo not drawn) | / | . | 27 | . | . | .
O=C(Nc1ccc2ncccc2c1)c1cccc(Br)c1 | 46.8 | . | 38.9 | . | . | .
Cc1ccc(NC(=O)c2cc3ccccn3n2)cc1F | / | . | / | / | / | /
O=C(CCc1ccccc1)c1ccc2c(c1)OCCCO2 | 125.0 | . | 69.2 | . | . | .
COC(=O)c1ccc(N2NC(=O)/C(=C/c3cc(OC)c(OC)c(OC)c3)C2=O)cc1 | . | ? | . | . | . | .
O=C(Nc1cccc(F)c1)c1ccc(Br)o1 | 77.4 | . | 59.5 | . | . | .
C[n+]1c(/C=C/c2ccc(O)cc2)ccc2ccccc21 | 64 | . | 50 | . | . | .
CC(=O)c1ccc(COC(=O)c2cc3ccccc3oc2=O)cc1 | . | . | 25 | . | . | .
CCOC(=O)C1=CN(Cc2ccco2)S(=O)(=O)N(C)C1c1ccc(F)c(Cl)c1 (stereo not drawn) | / | . | / | / | . | /
